Source: PubChem BioAssay (several laboratories)
The list is not random: actives were taken first. Their share in the collection is about 1.1%.
Mtb betalactam – beta-lactam sensitization of Mtb H37Rv, H37Rv | AID 434955, 2010 | M. tuberculosis H37Rv growth with meropenem, percent inhibition | inhibition, % at 25 µM | 0.27% of 330,000 active; call rule not given here;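 further: growth measured after seven days incubation then overnight dye step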
CCHF vOTU inh-1 – CCHFV vOTU protease inhibitors, primary screen, biochemical, Pep-AMC substrate, fluorescence. Crimean-Congo hemorrhagic fever virus L polyprotein viral ovarian tumor (vOTU) protease …. 0.55% of 370,000 active. inhibition, % at 11.5 µM
Y pestis TopoI – Yersinia pestis topoisomerase I inhibitors, primary screen, biochemical, cleavage product accumulation, plate reader, single point. DNA topoisomerase I (Yersinia pestis CO92). Y. pestis Topo-I cleavage product accumulation. activity, % at 10 µM. 0.064% of 360,000 active. AID 504884, 2011; in the data active means activity above about 50%, passing the limit was not always enough; inconclusive means no clear call, values can overlap the other calls
RecA splice inh – Mtb RecA intein splicing inhibitors, primary screen, biochemical, fluorescence, HTS. Protein RecA (Mycobacterium tuberculosis (strain ATCC 25618 / H37Rv)), P9WHJ3. cell-free RecA intein splicing. inhibition, % (concentration not given with the values). 0.75% of 290,000 active. AID 2221, 2009; in the data active means inhibition above about 30%; inconclusive means no clear call, values can overlap the other calls
BJeLR lethal – MLPCN primary cell-based screen for lethality selective to Ras in HRASV12 cells; inhibition, % (test concentration not listed); BJeLR (HRASV12) viability, CellTiter-Glo ATP luminescence, 48 h; AID 1554, 2009; 0.17% of 300,000 active; in the data active means inhibition above about 50%; inconclusive means no clear call, values can overlap the other calls
Mtb BioA inh – M. tuberculosis BioA enzyme inhibitors, primary screen, biochemical, plate reader, single point, HTS; 7,8-diaminopelargonic acid synthase BioA (Mycobacterium tuberculosis); purified M. tuberculosis BioA enzyme; inhibition, % at 9.99 µM; 0.096% of 360,000 active; in the data active means inhibition above about 40%; inconclusive means no clear call, values can overlap the other calls
CCHF vOTU inh-2 – CCHFV vOTU protease inhibitors, confirmation, biochemical, Pep-AMC substrate, fluorescence | shares compounds with CCHF vOTU inh-1 | Recombinant CCHFV vOTU | inhibition, % at 11.5 µM | 17% of 1,900 active
Large screens that a line does not name were inactive (follow-up assays come after a bar, where shown). Unless noted, no stated cut-off is given here; in the data, active means inhibition above about 30%; inactive means the rest.

C[C@@H]1CN([C@@H](C)CO)C(=O)c2cccc(NC(=O)c3ccc(-c4nccs4)cc3)c2O[C@H]1CN(C)C(=O)Nc1ccc(C(F)(F)F)cc1	none (no result: Mtb betalactam, CCHF vOTU inh-1, Y pestis TopoI, RecA splice inh, BJeLR lethal)
CN(C)c1ccc(C=c2c3cc(O)ccc3n3c2cc(-c2ccccc2)[n+]3C)cc1	CCHF vOTU inh-1 47 (no result: Mtb betalactam, RecA splice inh, BJeLR lethal, Mtb BioA inh) | CCHF vOTU inh-2 41
O=C(OCc1nnc(-c2ccc(Cl)cc2)o1)c1ccc(O)cc1	none (no result: Mtb BioA inh)
O=C1C(NS(=O)(=O)c2ccc(Br)cc2)=C(N2CCCCC2)C(=O)c2ccccc21	CCHF vOTU inh-1 33 | CCHF vOTU inh-2 inactive
CCOC(=O)c1ccc(N2C(=O)c3n[nH]c(C)c3C2c2ccc(OC)cc2)cc1 (stereo unspecified)	none
Cc1ccccc1Nc1c([N+](=O)[O-])cncc1[N+](=O)[O-]	CCHF vOTU inh-1 30 | CCHF vOTU inh-2 inactive
Cc1c(C(=O)O)cccc1-c1ccc(C=O)o1	CCHF vOTU inh-1 36 | CCHF vOTU inh-2 inactive
COc1ccc(C(=O)CC(=O)C(=O)NCCc2cccc(C)c2)cc1	CCHF vOTU inh-1 31.0 (no result: Mtb BioA inh) | CCHF vOTU inh-2 inactive
Cc1nc(N)nc(N)c1-c1ccc(Cl)c(Cl)c1	none (no result: Mtb betalactam, RecA splice inh, BJeLR lethal, Mtb BioA inh)
O=C1C(Nc2ccccc2)=C(N2CCCCC2)C(=O)c2ccccc21	CCHF vOTU inh-1 101, RecA splice inh 46 (no result: Mtb BioA inh) | CCHF vOTU inh-2 87
COc1ccc(OCC(=O)Nc2ccc(S(=O)(=O)Nc3cc(C)on3)cc2)cc1	none
COc1ccccc1-c1ccc2c(c1)O[C@@H](CN(C)C(=O)c1ccccc1)[C@@H](C)CN([C@@H](C)CO)S2(=O)=O	none (no result: Mtb betalactam, CCHF vOTU inh-1, Y pestis TopoI, RecA splice inh, BJeLR lethal)
CC=Cc1ccc2n(c1=O)C[C@@H]1[C@@H](CO)[C@H](C(=O)OC)N(C(C)=O)[C@H]21 (mixture of isomers)	none (no result: Mtb betalactam, CCHF vOTU inh-1, Y pestis TopoI, RecA splice inh, BJeLR lethal)
CCOC(=O)C1CCN(C2=C(NS(=O)(=O)c3ccc(Cl)cc3)C(=O)c3ccccc3C2=O)CC1	none (no result: Mtb BioA inh)
O=[N+]([O-])c1cc2ccccc2c(O)c1O	CCHF vOTU inh-1 83 (no result: Mtb betalactam, RecA splice inh, BJeLR lethal) | CCHF vOTU inh-2 inactive
COc1ccc(CN(C)C[C@@H]2Oc3ccc(NC(=O)Nc4c(C)noc4C)cc3C(=O)N([C@@H](C)CO)C[C@@H]2C)cc1	none (no result: Mtb betalactam, CCHF vOTU inh-1, Y pestis TopoI, RecA splice inh, BJeLR lethal)
O=C(CC1S/C(=N/N=C/c2ccco2)NC1=O)Nc1cccc(Cl)c1Cl (stereo unspecified)	CCHF vOTU inh-1 33 (no result: Mtb BioA inh) | CCHF vOTU inh-2 inactive
C[C@@H]1CN([C@@H](C)CO)C(=O)c2cccc(NC(=O)c3ccncc3)c2O[C@H]1CN(C)C	none (no result: Mtb betalactam, CCHF vOTU inh-1, Y pestis TopoI, RecA splice inh, BJeLR lethal)
CC(C)n1c2ccccc2c2cc([N+](=O)[O-])ccc21	none (no result: Mtb BioA inh)
O=C(CCN1CCCCC1)N[C@H]1CC[C@@H](CCNS(=O)(=O)c2ccc(Cl)cc2)O[C@H]1CO	none (no result: Mtb betalactam, CCHF vOTU inh-1, Y pestis TopoI, RecA splice inh, BJeLR lethal)
O=C1C(N2CCOCC2)=C(n2nnc3ccccc32)C(=O)c2ccccc21	CCHF vOTU inh-1 104 | CCHF vOTU inh-2 98
O=S(=O)(c1ccc(NC(=S)N/N=C/c2ccc(O)c(O)c2)cc1)N1CCOCC1	none
CCCCNC(=O)c1ccc2nc(-c3ccco3)c(-c3ccco3)nc2c1	CCHF vOTU inh-1 48.1 | CCHF vOTU inh-2 inactive
Cc1cc(NS(=O)(=O)c2ccc(NC(=O)COc3c(C)cc(Br)cc3C)cc2)no1	CCHF vOTU inh-1 31 | CCHF vOTU inh-2 inactive
O=C(C[C@@H]1C/C=C/CCCC(=O)O[C@H](c2ccccc2)CNC1=O)N[C@H](CO)Cc1ccccc1	CCHF vOTU inh-1 31 (no result: RecA splice inh, BJeLR lethal) | CCHF vOTU inh-2 inactive
CCOC(=O)C1=C(c2ccccc2)OC(N)=C(C#N)C1c1cccnc1 (stereo unspecified)	none (no result: Mtb BioA inh)
CC(=O)c1ccc(NC(=O)c2ccc3nc(-c4ccco4)c(-c4ccco4)nc3c2)cc1	none (no result: CCHF vOTU inh-1)
C[C@@H]1CN([C@@H](C)CO)C(=O)Cc2cc(NC(=O)Nc3ccc(F)cc3)ccc2O[C@@H]1CN(C)Cc1ccc(Oc2ccccc2)cc1	none (no result: Mtb betalactam, CCHF vOTU inh-1, Y pestis TopoI, RecA splice inh, BJeLR lethal)
